Pf Dd2 inh: blocks in vitro growth of P. falciparum Dd2 | P. falciparum Dd2 growth, SYBR Green, 72 h | Potency, µM (top dose mostly 28.9 µM), without a hit: at the top dose activity, negative = inhibition, actives largely listed as inhibitors | 120,000 tested, 4.3% active | AID 1347417; active = well fitted inhibition curve with a large enough effect;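 note: plate controls were DMSO vehicle for no effect and reference drug for full effect; nearly all actives have a fitted effect of over 65% in size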
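Readout: SYBR Green fluorescence, 485 nm excitation, 535 nm emission, after ~16 h lysis at 37C. Before that, Dd2-infected red cells (2.5% hematocrit) grew 72 h with compound, 29 uM top final concentration.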
Numbers without * were called inactive; i = inactive; [ ] = remark or other dose. This is one part of a sample in which hits are shown more often than they occur. Potency is the fitted concentration of half-maximal effect.

SMILES	Pf Dd2 inh
O=C1[C@@H]2C[C@@H](CN2C(=O)c2ccccc2)Oc2ccccc2N1Cc1ccccc1	-12%[44.1 µM]
CCCC(=O)N1CCC2(CC1)C(=O)N(C)c1ccccc12	44%
O=C(Nc1ccc2ncnc(N3CCCC3)c2c1)c1ccc(F)cc1Cl	i
CCn1cc(S(=O)(=O)N2CCCCCCN(C)C(=O)[C@@H]3CCC[C@@H]32)cn1	-17%
CCN1CCSc2ccc(C(=O)NCc3ccc(OC(C)C)cc3)cc21	17%
COc1cccc(-c2nc(N3CCOCC3)cc3c2CN(CC2CC2)C3=O)c1OC	4%[44.1 µM]
COc1cccc(CNC(=O)CN2CCCN(Cc3ccccc3)S2(=O)=O)c1	17%
CCCC1(CO)CCCN(Cc2cn3ccc(C)cc3n2)C1 (stereo not given)	10µM*
Cc1cc(S(=O)(=O)N2C[C@@H](F)C[C@H]2C(=O)N2CCc3ccccc3C2)ccc1F	37%
COc1ccc(CN2CC(CNC(=O)Cc3ccccc3)C3(C2)CN(c2ccccc2)C3)cc1O (stereo not given)	-14%
COc1ccc2c(CNCCc3ccco3)c(C(=O)O)n(Cc3ccc(C)cc3)c2c1	i
CC1=NOC2(CCN(Cc3ccc(C(F)(F)F)cc3)C2)C1 (stereo not given)	i
COc1ccc(-c2nc(CSCC(=O)N3CCN(c4ccc(OC)cc4)CC3)c(C)o2)cc1	-11%
CCOC(=O)c1cccc(NC(=O)N2CC[C@@H](CC(=O)NCc3cccc4ccccc34)[C@@H](CC)C2)c1	-13%
COc1cccc(N2C(=O)NC(=NC3CCCC3)C23CCCN(CC2CCCCC2)C3)c1 (stereo not given)	10µM*
Cc1noc(C)c1[S+](=O)([O-])N1CCn2c(nnc2-c2ccncc2)C1	72%
COC(=O)[C@@H](Cc1cccnc1)NC(=O)[C@H]1CN(S(=O)(=O)c2ccccc2)CCN1C(=O)c1cccs1	-7%
CC(C)CCNC(=O)N1CCCC(c2noc(COc3ccccc3F)n2)C1 (stereo not given)	i
O=C(Nc1ccc2nc(SCC(=O)N3CCCC3)sc2c1)c1ccccc1	-14%
COc1ccc(S(=O)(=O)c2c(O)c(C)cc(NC(=O)c3ccccc3)c2C(C)C)cc1	i
CS(=O)(=O)N(C1CCOCC1)C1CCN(C(=O)c2ccc(Cl)cc2)CC1	20%
Cc1ccc(O)c(NC(=O)c2ccc(Br)c(S(=O)(=O)N3CCCCC3)c2)c1	6.3µM*
COCCNC(=O)[C@H]1C[C@H](Oc2ccccc2)CN1C(=O)Nc1ccccc1	-4%
COc1ccc(Cl)cc1NC(=O)Cn1c(=O)n(CCCC(=O)NCCc2ccc(OC)c(OC)c2)c(=O)c2ccccc21	11µM*
O=C(CCn1ccn2nc3c(c2c1=O)CCCC3)Nc1ccc(F)c(F)c1	i
SMILES	Pf Dd2 inh
O=C(Nc1cccc(Cl)c1)N[C@H]1C[C@H]2C(=O)NC[C@@H](CCC(=O)N3CCC(O)CC3)N2C1	-8%
COc1ccc(NC(=O)c2c(NCc3sccc3C)sc3c2CCCCC3)c(OC)c1	13µM*
COc1ccc(-c2noc([C@@H]3Cc4nc[nH]c4CN3C(=O)NC3CCCCC3)n2)cc1	13µM*
CNC(=O)N1CCC(C2CCN(C(=O)C3CCCC3)C2)CC1 (stereo not given)	-11%
COc1ccc(C(=O)Nc2ccc([C@H]3OCC(=O)N(Cc4cccnc4)[C@@H]3CO)cc2)cc1	i
CCN(CC)C(=O)Cn1cc(SCC(=O)Nc2cccc(C)c2)c2ccccc21	-4%
CCC(=O)N1CCC(c2ncc(C)n2Cc2ccccc2)C1 (stereo not given)	i
CCOC(=O)C1(Cc2cccc(C(F)(F)F)c2)CCN(Cc2ccc(COC)o2)CC1	8.9µM*
CC(C)Cc1cn(C2CCN(CC(C)c3ccccc3)CC2)nn1 (stereo not given)	-9%
CCCc1noc(-c2cccn3c(CNC(=O)C4CCCC4)nnc23)n1	-23%
Cc1cnc(-c2cccnc2)n1CCN	2%
CN1C(=O)CC(C(=O)O)C12CCN(Cc1cccc(-c3ccccc3)c1)CC2 (stereo not given)	-16%
O=C(c1ccsc1)N1CCC(N(C(=O)C2CC2)C2CCOCC2)CC1	1%
COc1cccc(CC(=O)N2CCC3(CC2)OC(=O)N(Cc2csc(C)n2)C3(C)c2ccccc2)c1 (stereo not given)	4µM*
CC(C)n1ccnc1CN1CCc2onc(-c3ccc(Cl)cc3)c2C1	13µM*
CC(=O)N1CCc2c(sc3c2c(=O)n(Cc2ccccc2)c(=O)n3Cc2ccc(C)cc2)C1	-10%
CC(=O)NC[C@H]1OC[C@@H](NC2CCCC2)[C@@H]1O	-12%[44.1 µM]
O=C(NCc1cc2n(n1)CCNC2)C(c1ccccc1)C1CCCC1 (stereo not given)	-30%
FC(F)(F)c1cccc(CN2CCOC[C@H](Oc3ccccc3)C2)c1	i
Cc1ccc(-n2cc(CN3CCN4CCCC4C3)c(-c3cccc(C)c3)n2)cc1 (stereo not given)	13µM*
CCn1c(C2CCNCC2)nn(Cc2cnn(-c3ccccc3F)c2)c1=O	6%
NCC(=O)N1CCC2(CC1)C(=O)NCN2C(=O)c1ccc(Cl)cc1	i
CNC(=O)C1CCC(Cn2c(=O)c3sccc3n(CC(=O)N3CCCCC3C)c2=O)CC1 (stereo not given)	-3%
Cc1ccc(N2CCN(C(=O)C[C@H]3NC(=O)c4ccccc4NC3=O)CC2)c(C)c1	-26%
CCOc1cccc(CNC(=O)c2cc3c(=O)[nH]c(C)cn3n2)c1	i
SMILES	Pf Dd2 inh
O=C(c1ccco1)N1CCOc2ccc(CN3CCc4ccccc4C3)cc2C1	-19%
COc1cccc(CN2CCNc3cnc(Nc4ccccc4)cc3C2)c1	i
COc1ccc(C(=O)Nc2ccc3c(c2)CN(Cc2ccc(F)cc2)C(=O)C(C)O3)c(OC)c1 (stereo not given)	i
Cc1ncc2c(c1CNC(=O)Cc1ccsc1)CCN(C(=O)Cc1ccc(F)c(F)c1)C2	-19%
CCOC(=O)c1c(NC(=O)c2ccc(S(=O)(=O)N(C)C)cc2)sc2c1CCN(C)C2	i
Cc1cc2cc(C(=O)N3CC[C@@H]4[C@@H](CCC(=O)N4CCN)C3)ccc2o1	-7%
O=C(N[C@@H]1CN(Cc2ccc(Cl)c(F)c2)C[C@H]1CO)C1CCC1	-27%
Cc1ccc(OCCSc2nc(-c3ccccc3C)nc3cc(=O)[nH]n23)cc1Cl	4%
Cc1ccc(-c2nc(C(=O)NCc3ccco3)no2)cc1	i
COc1ccc(-c2nc3scc(CCNC(=O)c4cc(OC)cc(OC)c4)n3n2)cc1	7.1µM*
C=CCNC(=O)[C@@H]1CCCN1[C@@H](C(=O)NC)c1ccccc1OC	i
COc1ccccc1OCC(=O)Nc1nc2c(s1)CC(C)CC2 (stereo not given)	86%
CCN(CC)CCCNC(=O)c1nn(-c2ccc(OC)c(Cl)c2)c(=O)c2c1c1ccccc1n2C	1µM*
O=C1CC2CCN(C(=O)c3ccccc3)CC2CCN1 (stereo not given)	21%[44.1 µM]
CCc1noc(-c2nc(Cc3cccc(F)c3)no2)n1	i
N#Cc1ccc(CN2CCC3(Cc4ccccc4CNC3=O)C2)cc1 (stereo not given)	5%
COc1ccc(CN2Cc3cc(NC(=O)Cc4cccs4)ccc3OC(C)C2=O)cc1 (stereo not given)	-5%
